Calls of active or inactive are those of the source.
Experiments:
[1] = system: Human papillomavirus type 1a protein E7 (residues 44-93); assay: small molecules binding HPV E7 44-93 – biochemical, small-molecule microarray, residues 44-93, 635 nm fluorescence, primary screen (AID 1108); details: fluorescence 635 nm, higher = more signal;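 further: E7 fragment applied at 1 µg/mL in TBST for 1 h at 4 C; score combines spot fluorescence with its signal to noise ratio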
[2] = hepatitis C replication reporter changes, two-sided – Huh7 cells, luciferase reporter, HCV replication inhibitor project, primary screen (AID 1109); details: Huh7 HCV replicon luciferase reporter, 48 h; higher = more signal;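 further: huh7 hepatoma cells harbouring a luciferase neomycin HCV replicon reporter; luciferase luminescence as measure of HCV replicon replication; test concentration not given here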
[3] = molecular target: Left-right determination factor 2 (Homo sapiens) (UniProt O00292); assay: small molecules binding LEFTY2 protein – biochemical, small-molecule microarray, 635 nm fluorescence scan, primary screen (AID 1110); details: higher = more signal
[4] = molecular target: Calmodulin-1 (Homo sapiens) (UniProt P0DP23); assay: small molecules binding calmodulin-1 with EGTA – biochemical, small-molecule microarray, Cy5-labelled CALM1, profiling panel (AID 1111); details: Cy5-CALM1 binding fluorescence, higher = more signal;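 further: labelled calmodulin applied in Tris saline Tween buffer holding calcium plus EGTA and DTT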
[5] = molecular target: Calmodulin-1 (Homo sapiens) (UniProt P0DP23); assay: small molecules binding Ca-loaded calmodulin-1 – biochemical, small-molecule microarray, Cy5-labelled CALM1, plus calcium, artefact control for SMM control-protein annotation, profiling panel (AID 1112); details: Cy5-CALM1 binding fluorescence, higher = more signal;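 further: score merges spot fluorescence with signal to noise from triplicate slides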
[6] = probe aWnt5a binding to arrayed compounds – biochemical, biotinylated probe, 635/667 nm fluorescence, primary screen (AID 1113); details: small-molecule microarray, higher = more signal;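 further: score merges 667 nm fluorescence intensity with signal-to-noise per printed feature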
[7] = probe aShh binding to arrayed compounds – biochemical, biotinylated probe, 635/667 nm fluorescence, primary screen (AID 1114); details: small-molecule microarray, higher = more signal;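 further: probe is biotin-labelled aShh protein from a stem cell growth factor screen; measures binding of labelled protein to compounds printed on the slide; score merges feature fluorescence at 667 nm with signal-to-noise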
[8] = probe aNog binding to arrayed compounds – biochemical, biotinylated probe, 635/667 nm fluorescence, primary screen (AID 1115); details: small-molecule microarray, higher = more signal;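 further: probe is biotinylated aNog protein used at 0.15 µg/mL for 1 h at 4 C; z-score combines 667 nm fluorescence of each spot with its signal to noise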
[9] = molecular target: Torsin-1A-interacting protein 1 (Homo sapiens) (UniProt Q5JTV8); assay: compound microarray binding of lysate hLAP1 – cell lysate, small-molecule microarray, COS7 lysate, 635/667 nm fluorescence, primary screen (AID 1116); details: 635 nm fluorescence, higher = more signal
[10] = molecular target: Alpha-bungarotoxin (Bungarus multicinctus) (UniProt P60615); assay: compounds binding labelled alpha-BTX control protein – biochemical, small-molecule microarray, Alexa647 label, 635/667 nm fluorescence, artefact control for SMM control protein annotation, profiling panel (AID 1117); details: alpha-BTX-A647 binding fluorescence, higher = more signal
Albumin (Bos taurus) = Albumin (Bos taurus) (UniProt P02769); assay: compounds binding labelled BSA control protein – biochemical, small-molecule microarray, Alexa647 label, 635/667 nm fluorescence, artefact control for SMM control protein annotation, profiling panel (AID 1118); details: BSA-A647 binding, fluorescence 635 nm, higher = more signal;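 further: score merges 667 nm emission intensity and signal-to-noise per printed compound spot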
[11] = probe aXIP binding to arrayed compounds – biochemical, NeuroSMM set, 635/667 nm fluorescence, primary screen (AID 1119); details: small-molecule microarray, higher = more signal, called active from +8 up or from −8 down;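 further: probe is the protein aXip251-270 applied at 1 µg/mL to compound-printed slides; binding of probe to printed compounds measured as 667 nm fluorescence plus signal to noise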
[12] = probe aNOTCH3 binding on compound microarray – biochemical, small-molecule microarray, 635/667 nm fluorescence, primary screen (AID 1120); details: higher = more signal;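 further: probe is a biotin-tagged antibody raised against NOTCH3 rather than NOTCH3 protein; score merges spot fluorescence near 667 nm with spot signal to noise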
[13] = probe aNOTCH2 binding on compound microarray – biochemical, small-molecule microarray, 635/667 nm fluorescence, primary screen (AID 1121); details: higher = more signal;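 further: score merges feature fluorescence read at 667 nm with its signal to noise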
[14] = molecular target: Carbonic anhydrase 2 (Homo sapiens) (UniProt P00918); assay: compounds binding carbonic anhydrase 2 – biochemical, small-molecule microarray, Alexa647-labelled CAII, profiling panel (AID 1122); details: CAII-A647 binding fluorescence, higher = more signal
[15] = COS7 lysate on small-molecule microarray, probe aHis, 635 nm (AID 1123); details: COS7 cell lysate, fluorescence, higher = more signal;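 further: z-score combines 667nm fluorescence intensity with signal-to-noise per printed compound spot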
[16] = probe aLAP1 signal on lysate-treated microarray – cell lysate, small-molecule microarray, COS7 lysate, primary screen (AID 1124); details: probe aLAP1, fluorescence, higher = more signal;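 further: lysate comes from COS7 cells expressing LAP1 and is applied at 0.3 µg/mL; score merges spot fluorescence near 667 nm with signal-to-noise over triplicate slides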
Sam68 (KHDRBS1) = assay: compounds binding KHDRBS1 protein – biochemical, small-molecule microarray, 635 nm fluorescence, primary screen (AID 1125); details: higher = more signal;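 further: score merges 667 nm channel intensity with signal to noise over triplicate slides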
[17] = system: Chordin-like protein 2 (CHRDL2); assay: compounds binding chordin-like 2 – biochemical, small-molecule microarray, 635 nm fluorescence, primary screen (AID 1126); details: fluorescence 635 nm, higher = more signal;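 further: printed compound slides probed with Chrdl2 protein at 4 µg/mL for 1 h at 4 C; score merges 667 nm emission intensity with signal to noise over three replicate slides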
[18] = molecular target: Concanavalin-A (Canavalia ensiformis) (UniProt P02866); assay: compounds binding concanavalin A lectin – biochemical, small-molecule microarray, Alexa647 label, 635 nm, artefact control for SMM control protein annotation, primary screen (AID 1127); details: ConA-A647 binding fluorescence, higher = more signal;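 further: z combines 667 nm emission intensity with signal-to-noise across three replicate slides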
Concanavalin-A (Canavalia ensiformis), sequence (P02866 whole entry, looked up): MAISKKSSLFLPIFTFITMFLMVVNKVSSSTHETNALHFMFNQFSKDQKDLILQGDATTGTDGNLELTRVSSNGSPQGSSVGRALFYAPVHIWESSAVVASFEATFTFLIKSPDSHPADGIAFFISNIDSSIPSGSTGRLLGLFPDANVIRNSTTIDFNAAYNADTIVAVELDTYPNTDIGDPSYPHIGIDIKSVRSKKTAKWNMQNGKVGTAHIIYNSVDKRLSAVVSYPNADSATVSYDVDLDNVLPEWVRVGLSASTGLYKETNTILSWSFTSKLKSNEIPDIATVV

Torsin-1A-interacting protein 1 (Homo sapiens), sequence (Q5JTV8 whole entry, looked up): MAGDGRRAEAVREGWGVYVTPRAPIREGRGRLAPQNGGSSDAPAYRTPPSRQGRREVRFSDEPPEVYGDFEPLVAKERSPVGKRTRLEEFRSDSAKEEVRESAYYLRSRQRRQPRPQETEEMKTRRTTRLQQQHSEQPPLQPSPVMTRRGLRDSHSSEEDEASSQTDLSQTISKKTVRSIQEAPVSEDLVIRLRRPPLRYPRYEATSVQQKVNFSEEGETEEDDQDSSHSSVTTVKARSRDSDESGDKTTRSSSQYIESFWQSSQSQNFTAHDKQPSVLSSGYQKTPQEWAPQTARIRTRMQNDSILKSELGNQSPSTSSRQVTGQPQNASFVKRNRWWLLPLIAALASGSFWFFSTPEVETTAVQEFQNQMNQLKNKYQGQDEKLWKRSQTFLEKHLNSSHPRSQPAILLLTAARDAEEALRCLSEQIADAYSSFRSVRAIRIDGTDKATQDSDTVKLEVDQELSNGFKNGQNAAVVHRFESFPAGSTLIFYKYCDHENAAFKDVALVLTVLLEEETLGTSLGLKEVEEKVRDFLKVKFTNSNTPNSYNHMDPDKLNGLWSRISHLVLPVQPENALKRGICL
Alpha-bungarotoxin (Bungarus multicinctus), sequence (P60615 whole entry, looked up): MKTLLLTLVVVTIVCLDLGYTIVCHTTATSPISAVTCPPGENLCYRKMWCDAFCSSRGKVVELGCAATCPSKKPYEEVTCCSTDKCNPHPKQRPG
Left-right determination factor 2 (Homo sapiens), sequence (O00292 whole entry, looked up): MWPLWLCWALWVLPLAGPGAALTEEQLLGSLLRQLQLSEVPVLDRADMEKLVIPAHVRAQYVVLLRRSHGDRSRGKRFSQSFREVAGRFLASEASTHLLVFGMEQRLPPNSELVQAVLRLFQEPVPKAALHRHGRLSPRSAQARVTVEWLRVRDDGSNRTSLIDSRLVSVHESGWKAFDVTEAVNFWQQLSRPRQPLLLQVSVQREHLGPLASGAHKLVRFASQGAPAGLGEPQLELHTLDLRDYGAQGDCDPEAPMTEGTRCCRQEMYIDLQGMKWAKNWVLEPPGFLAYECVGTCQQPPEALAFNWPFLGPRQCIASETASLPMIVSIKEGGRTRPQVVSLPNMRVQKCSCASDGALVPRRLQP
Albumin (Bos taurus), sequence (P02769 whole entry, looked up): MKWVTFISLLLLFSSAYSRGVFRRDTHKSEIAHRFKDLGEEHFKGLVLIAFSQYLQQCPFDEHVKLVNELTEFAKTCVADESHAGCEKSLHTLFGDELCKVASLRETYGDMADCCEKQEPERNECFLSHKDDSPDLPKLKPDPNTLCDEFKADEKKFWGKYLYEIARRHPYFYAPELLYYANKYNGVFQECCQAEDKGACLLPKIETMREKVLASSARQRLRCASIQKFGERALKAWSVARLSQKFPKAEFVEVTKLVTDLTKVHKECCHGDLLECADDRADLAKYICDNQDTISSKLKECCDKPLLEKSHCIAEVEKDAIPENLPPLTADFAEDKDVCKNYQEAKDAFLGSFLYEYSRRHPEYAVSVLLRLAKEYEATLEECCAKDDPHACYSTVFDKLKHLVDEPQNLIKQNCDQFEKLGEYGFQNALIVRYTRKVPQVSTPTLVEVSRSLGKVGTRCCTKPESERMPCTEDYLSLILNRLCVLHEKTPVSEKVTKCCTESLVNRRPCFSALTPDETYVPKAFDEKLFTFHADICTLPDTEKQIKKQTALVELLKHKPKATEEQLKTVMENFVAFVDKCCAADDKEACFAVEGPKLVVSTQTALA

Row | SMILES | composite z-score [1] | z-score [2] | composite z-score [3] | composite z-score [4] | composite z-score [5] | composite z-score [6] | composite z-score [7] | composite z-score [8] | composite z-score [9] | composite z-score [10] | composite z-score (Albumin (Bos taurus)) | composite Z-score [11] | composite z-score [12] | composite z-score [13] | composite z-score [14] | composite z-score [15] | composite z-score [16] | composite z-score (Sam68 (KHDRBS1)) | composite z-score [17] | composite z-score [18]
1 | CC(C)N1C(=O)C[C@@](C(=O)O)(c2ccc([N+](=O)[O-])cc2)[C@H]1c1ccc(CO)cc1 | 0.48 | 0.253 | -1.14 | 0.233 | 0.432 | -0.118 | -0.153 | -0.409 | 0.335 | -0.315 | -0.795 | 0.589 (inactive) | -0.0947 | -0.0586 | 0.754 | 1.52 | 0.0273 | 0.69 | -1.25 | 0.279
2 | Cc1ccc(S[C@]2(C(=O)NCC(F)(F)F)CC(=O)N(Cc3cc(C(F)(F)F)cc(C(F)(F)F)c3)[C@@H]2c2ccc(CO)cc2)cc1 | -0.109 | -0.099 | -0.968 | -0.392 | 0.159 | -0.25 | -0.356 | 0.162 | -0.851 | -0.633 | -0.658 | -0.0775 (inactive) | -0.229 | -0.164 | 0.802 | -0.551 | -0.238 | -0.36 | -1.19 | -0.183
3 | COCCCNC(=O)[C@@]1(CCC(=O)OC(C)(C)C)N=C(c2ccc(OCCCO)cc2)O[C@H]1c1ccccc1N=[N+]=[N-] | 0.515 | 1.46 | 0.473 | 2.01 | 0.807 | 0.302 | 0.0326 | -0.261 | 2.32 | 1.71 | 0.945 | 0.289 (inactive) | 0.26 | 0.325 | 0.62 | 2.01 | 0.843 | 1.25 | 0.279 | 1.16
4 | C=CCNC(=O)[C@@H]1[C@H]2C(=O)O[C@H](c3ccccc3)[C@H](c3ccccc3)N2[C@H](c2ccc(O)cc2)[C@@]12C(=O)N(C(=O)OCCOC)c1ccc(C#CC3=CCCCC3)cc12 | 1.36 | -2.14 | 0.588 | 0.544 | -0.0251 | -0.0685 | -0.0769 | 0.185 | 0.319 | 0.662 | 0.179 | 0.683 (inactive) | 0.138 | -0.14 | 0.32 | 1.57 | 0.354 | 1.28 | 0.673 | 0.737
5 | COCCOC(=O)N1C(=O)[C@@]2(c3cc(C#CC4=CCCCC4)ccc31)[C@H](c1ccccc1OCCO)N1[C@H](c3ccccc3)[C@H](c3ccccc3)OC(=O)[C@H]1[C@@H]2C(=O)NC[C@H](O)c1ccccc1 | 1.4 | -3.19 | 0.869 | 1.04 | 0.213 | 0.0839 | 0.0081 | -0.939 | 0.978 | 1.64 | -0.185 | 0.511 (inactive) | 0.463 | -0.118 | 0.409 | 1.53 | 0.661 | 1.3 | 0.715 | 1.14
6 | COc1ccc([Si](C)(C)[C@@H]2[C@@H](CCO)O[C@]3(C(=O)N(Cc4ccccc4)c4ccc(NC(=O)[C@H](C)O)cc43)[C@H]2C)cc1 | 1.35 | -5.08 | 0.387 | 1.46 | -0.153 | 0.0559 | -0.0738 | -0.0428 | 1.5 | 0.484 | 0.0962 | -0.0289 (inactive) | 0.147 | -0.106 | 0.377 | 1.2 | 0.515 | 1.29 | 0.448 | 1.14
7 | Cc1cc(C)c(C(O)C2C=CC3C(=O)N(c4ccccc4)C(=O)C3N2Nc2ccccc2F)c(C)c1 (stereo not given) | 0.0453 | 0.937 | -0.636 | 0.139 | -0.0086 | 0.184 | 0.282 | 1.32 | 0.563 | 0.505 | 0.553 | 0.224 (inactive) | 0.0602 | 0.0278 | 0.365 | 1.08 | 0.725 | -0.186 | 0.0036 | 0.511
8 | COc1cc(OC)c(C(O)C2C=CC3C(=O)N(Cc4ccccc4)C(=O)C3N2n2cnnc2)cc1Br (stereo not given) | 1.36 | -1.61 | -0.6 | 0.181 | 0.595 | 0.0173 | -0.131 | 0.665 | 0.781 | 0.871 | 0.725 | -0.395 (inactive) | 0.056 | -0.0398 | 0.377 | 1.64 | 0.953 | 1.2 | -1.15 | 0.756
9 | CCCC1(C(=O)OC)C=C2C(=C(C)C(=O)C2C)CN1 (stereo not given) | -0.75 | -0.442 | -0.569 | -0.119 | 0.881 | -0.0512 | 0.0141 | 0.929 | 0.635 | -0.14 | -0.15 | 0.931 (inactive) | 0.0416 | -0.0936 | 0.664 | 1.24 | -0.293 | -0.406 | -0.027 | -2.2
10 | O=C1CS(=O)(=O)C(c2cccc([N+](=O)[O-])c2)N1c1ccccc1 (stereo not given) | -0.611 | -0.376 | 0.432 | 0.0568 | -0.177 | 0.157 | 0.122 | -0.217 | 1.49 | 1.98 | 0.501 | 1.11 (inactive) | 0.482 | 0.48 | 0.787 | 0.904 | 0.85 | 0.329 | 0.527 | 0.353
11 | COc1ccc(CCNC(=O)[C@@]2(Sc3ccc(C)cc3)CC(=O)N(Cc3ccccc3C(F)(F)F)[C@@H]2c2ccc(CO)cc2I)cc1 | 0.497 | -2.42 | -1.5 | 0.138 | 0.14 | -0.0792 | -0.0849 | 0.924 | 0.357 | 1.73 | 0.589 | -0.0511 (inactive) | -0.357 | 0.102 | 0.759 | 2.09 | -0.0867 | -0.3 | -0.865 | -0.71
12 | C=C(C(=O)CC[C@H](OC(=O)c1ccccc1-c1ccccc1C(=O)O)c1cccc(OCCO)c1)C(C)C | -0.304 | -1.73 | -0.103 | -0.119 | -0.409 | -0.184 | -0.0605 | -0.1 | -0.126 | 0.436 | 0.688 | -0.302 (inactive) | -0.185 | -0.162 | 0.696 | 0.715 | 0.2 | -0.192 | -0.0748 | 0.0561
13 | CC(C)N1C(=O)c2ccccc2[C@@H](C(=O)NCCN2CCOCC2)[C@@H]1c1ccc(CO)cc1 | 0.0391 | -0.476 | -2.07 | -0.346 | 0.603 | -0.256 | -0.221 | -0.321 | -0.171 | -1.25 | 0.466 | 1.62 (inactive) | -0.313 | -0.155 | 0.786 | -0.735 | -0.523 | -1.21 | -1.51 | -0.538
